In PubChem BioAssay:
Where “and” joins values, the source holds several entries; their conditions need not be identical. Identical values can stand only once. Calls of active or inactive are those of the source.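 The calls were made as follows, unless noted: active = compound raises insulin release from rat beta cells at 5 mM glucose, no numeric limit stated; inactive = the rest.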

Assays:
[1] = stimulators of nuclear beta-catenin in C2C12, primary screen, imaging, WNT3A-conditioned medium, mouse C2C12, NPC library (AID 1117326; in the data active = nuclear beta-catenin stimulation mostly above about 4.2%, no sharp cut-off; inactive = mostly below about 10%); conditions: stronger effect = higher value
[2] = stimulators of insulin release from INS-1E, primary screen, cell-based, 5 mM glucose, NPC library (AID 1117329); conditions: rat INS-1E insulin secretion, at 10 µM, stronger effect = higher value
[3] = growth inhibition of GSK3B-pretreated HCT116 cells – cell-based, CellTiter-Glo, 0.2 to 20 µM (AID 1117336;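 active = compounds lowering colon cancer cell viability after pretreatment blocking the GSK3B kinase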); conditions: HCT116 viability after GSK3B inhibitor, at 20 µM, stronger effect = higher value
[4] = inhibition of endothelial tube formation, primary screen, imaging, VEGF stimulated, CD31 staining, tube area, NPC library (AID 1117340;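 active = compound that reduces growth-factor-driven endothelial tube area in a mixed cell culture, no cutoff stated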); conditions: VEGF-stimulated ADSC/ECFC co-culture, at 10 µM, stronger effect = higher value
[5] = glucagon-like peptide 1 release enhancers, primary assay, NCI-H716 cell line, NPC library (AID 1117341;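 active = compound raises GLP1 secretion from the human gut endocrine cells, with no numeric limit stated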); conditions: NCI-H716 cells, at 10 µM, stronger effect = higher value
[6] = HCT116 colon cancer cell growth inhibition, primary screen, CellTiter-Glo luminescence, NPC library (AID 1117342;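 active = compounds that lower survival of HCT116 colon cancer cells in the luminescence readout, no numeric limit stated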); conditions: at 20 µM (top of the series)
[7] = CellTiter-Glo luminescent readout of SW480 viability loss, NPC library primary (AID 1117343;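 active = compounds that lower viability of the colon cancer cells in the luminescence readout, with no numeric limit stated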); conditions: CellTiter-Glo luminescence; at 20 µM (top of the series)
[8] = decreased DLD-1 cellular survival, CellTiter-Glo luminescent readout, NPC compound collection, primary HTS (AID 1117346;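 active = compounds that lower survival of DLD-1 colon cancer cells in the luminescence readout, no cutoff given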); conditions: DLD-1 viability, CellTiter-Glo luminescence; at 20 µM (top of the series)
[9] = polyglutamine-triggered caspase-3 activation inhibitors, cell-based (AID 1583); conditions: polyglutamine-induced caspase-3 activation, cell assay; stronger effect = higher value;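 tested at 10 µM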
[10] = suppressors of polyQ aggregation in yeast, 75Q-TubU reporter (AID 1593); conditions: Yeast 75Q polyglutamine aggregation reporter
[11] = inhibitors of mitochondrial cytochrome c release, biochemical, purified mitochondria (AID 1603); conditions: stronger effect = lower value;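 also: mouse liver mitochondria challenged with calcium chloride; signal normalized to the plate average as 100%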
[12] = inhibitors of polyQ protein aggregation (AID 1604); conditions: polyglutamine-induced protein aggregation inhibition assay; stronger effect = higher value; tested at 2.5 µM
[13] = enhancers of glutamate uptake in motor neurons, MN-1 cell line (AID 1612); conditions: MN-1 motor neuron cells, stronger effect = higher value;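 also: tested at 1 µM final; 0% = mean of DMSO vehicle wells on each plate; positive means more glutamate uptake than control and negative means less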
[14] = suppressors of polyglutamine aggregation in yeast, 75Q-TubH (AID 1616); conditions: S. cerevisiae 75Q-TubH polyglutamine aggregation suppression; stronger effect = higher value
[15] = biological target: 6-phosphogluconate dehydrogenase, decarboxylating (Homo sapiens) (UniProt P52209); experiment: 6PGD enzyme inhibitors, primary screen, biochemical, human, recombinant enzyme, NADPH absorbance (AID 1159550;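 active = at least 20% inhibition of 6-phosphogluconate dehydrogenase activity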); conditions: recombinant 6PGD, NADPH absorbance 341 nm; at 10 µM; stronger effect = higher value
Chain of 6-phosphogluconate dehydrogenase, decarboxylating (Homo sapiens) (P52209 whole entry, looked up): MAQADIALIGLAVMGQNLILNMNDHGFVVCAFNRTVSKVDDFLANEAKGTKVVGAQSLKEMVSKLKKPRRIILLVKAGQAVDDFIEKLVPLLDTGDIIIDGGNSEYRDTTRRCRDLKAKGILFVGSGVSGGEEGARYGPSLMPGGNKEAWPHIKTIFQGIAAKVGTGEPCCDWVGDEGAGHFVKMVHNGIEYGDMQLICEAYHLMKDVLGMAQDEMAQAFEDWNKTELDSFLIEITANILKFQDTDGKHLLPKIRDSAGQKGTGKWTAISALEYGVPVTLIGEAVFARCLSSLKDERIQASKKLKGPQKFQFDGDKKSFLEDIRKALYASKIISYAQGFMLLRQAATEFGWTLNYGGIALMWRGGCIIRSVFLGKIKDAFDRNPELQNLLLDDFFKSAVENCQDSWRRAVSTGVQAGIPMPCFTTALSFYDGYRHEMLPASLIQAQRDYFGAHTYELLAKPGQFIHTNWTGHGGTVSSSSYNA

[16] = differential killing of epithelial or mesenchymal cells, primary screen, imaging, PC-3E GFP, TEM4-18 mCherry, co-culture (AID 1345086;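 active = compounds killing one labelled cell type while sparing the other, by normalised counts and ratio limits, not self-fluorescent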;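 also: cells exposed to compound for 72 h before imaging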;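 as to red/green cell ratio (normalised): normalised mesenchymal count divided by normalised epithelial count so high means epithelial killing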); conditions: imaging cell counts, at 1 µM
[17] = survival rescue of mitochondrial mutant cells in low glucose, primary screen, MELAS cybrids, Rieske KO mouse fibroblasts, CellTiter-Glo (AID 1508586;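 active = mean z-score across replicates of 1.96 or higher in either the MELAS or the Rieske mutant cell line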;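 also: z relative to plate mean and SD of compound and empty wells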)
[18] = biological target: NAD(+) hydrolase SARM1 (Homo sapiens) (UniProt Q6SZW1); experiment: SARM1 TIR NADase inhibitors, cell lysate, NAD-Glo luminescence (AID 1508614;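 active = compound whose remaining NAD level is above about 45 nM, limit read from the data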;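 also: higher remaining NAD means stronger inhibition of SARM1 NADase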); conditions: SAM-TIR HEK293T lysate NADase, at 1 µM, stronger effect = higher value
Chain of NAD(+) hydrolase SARM1 (Homo sapiens) (Q6SZW1 whole entry, looked up, the tested form may be a part): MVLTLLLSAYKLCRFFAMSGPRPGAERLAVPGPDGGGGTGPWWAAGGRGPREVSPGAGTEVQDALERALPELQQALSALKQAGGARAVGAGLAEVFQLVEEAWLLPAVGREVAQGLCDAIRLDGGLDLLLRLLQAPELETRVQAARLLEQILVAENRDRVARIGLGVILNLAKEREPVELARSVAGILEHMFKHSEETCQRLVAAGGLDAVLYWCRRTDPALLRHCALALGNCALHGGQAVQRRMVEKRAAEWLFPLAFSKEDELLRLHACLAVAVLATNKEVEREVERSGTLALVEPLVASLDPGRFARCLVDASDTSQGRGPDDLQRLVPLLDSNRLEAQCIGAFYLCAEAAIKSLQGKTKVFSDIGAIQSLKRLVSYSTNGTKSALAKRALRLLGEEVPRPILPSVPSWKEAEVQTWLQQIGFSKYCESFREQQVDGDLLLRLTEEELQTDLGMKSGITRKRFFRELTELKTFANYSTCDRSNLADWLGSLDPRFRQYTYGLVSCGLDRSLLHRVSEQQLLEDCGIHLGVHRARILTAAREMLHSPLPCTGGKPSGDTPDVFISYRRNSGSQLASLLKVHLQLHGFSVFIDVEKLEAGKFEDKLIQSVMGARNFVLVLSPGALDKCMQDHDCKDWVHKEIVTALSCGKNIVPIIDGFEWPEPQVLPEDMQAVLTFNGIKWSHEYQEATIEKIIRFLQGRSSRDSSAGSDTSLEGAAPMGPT

[19] = biological target: Mitogen-activated protein kinase 7 (Homo sapiens) (UniProt Q13164); experiment: ERK5 transactivation activators in reporter cells, primary screen, cell-based, HTS (AID 1508626;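 active = luciferase signal above three times the same-plate solvent-only control wells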;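 also: luciferase driven by Gal4-ERK5 fusion binding five Gal4 sites before minimal TATA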); conditions: HeLa Gal4-ERK5 transactivation, 18 h, at 5 µM, stronger effect = higher value
Chain of Mitogen-activated protein kinase 7 (Homo sapiens) (Q13164 whole entry, looked up, the tested form may be a part): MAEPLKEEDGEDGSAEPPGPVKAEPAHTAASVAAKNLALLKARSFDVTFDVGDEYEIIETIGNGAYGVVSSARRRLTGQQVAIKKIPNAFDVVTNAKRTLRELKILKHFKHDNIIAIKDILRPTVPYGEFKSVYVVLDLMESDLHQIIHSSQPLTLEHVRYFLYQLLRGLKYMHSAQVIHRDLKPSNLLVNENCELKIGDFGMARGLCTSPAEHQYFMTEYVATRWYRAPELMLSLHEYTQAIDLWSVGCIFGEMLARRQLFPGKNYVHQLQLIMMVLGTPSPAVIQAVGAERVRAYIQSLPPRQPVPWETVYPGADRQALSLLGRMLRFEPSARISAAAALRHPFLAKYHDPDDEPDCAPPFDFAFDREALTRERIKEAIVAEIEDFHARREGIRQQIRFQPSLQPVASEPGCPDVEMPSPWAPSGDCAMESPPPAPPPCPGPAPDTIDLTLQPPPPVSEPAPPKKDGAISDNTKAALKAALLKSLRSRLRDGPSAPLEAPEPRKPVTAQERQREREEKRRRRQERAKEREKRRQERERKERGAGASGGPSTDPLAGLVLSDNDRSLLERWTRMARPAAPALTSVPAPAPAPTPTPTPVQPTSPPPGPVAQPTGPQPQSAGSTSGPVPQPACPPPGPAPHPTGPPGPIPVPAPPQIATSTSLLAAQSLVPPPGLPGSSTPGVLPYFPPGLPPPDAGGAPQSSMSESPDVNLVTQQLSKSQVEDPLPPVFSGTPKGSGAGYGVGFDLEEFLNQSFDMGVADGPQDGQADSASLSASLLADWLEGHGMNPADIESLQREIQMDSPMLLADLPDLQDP

O=C(O)CNC(=O)c1ccccc1
1.4%: nuclear beta-catenin stimulation ([1]; stimulation, at 2 µM)
inactive: nuclear beta-catenin stimulation ([1]; at 10 µM) 1.3% | insulin secretion stimulation [2] -1.9% | viability decrease [3] -9.35% | tube area decrease [4] -7.6% | GLP1 secretion stimulation [5] 4% | inhibition of viability [6] -1.6% | viability decrease (inhibition) [7] 24.7% | viability decrease (inhibition) [8] 2.1%

O=C(O)c1cc(O)c2c(c1)[O][Bi][O]2
inactive: nuclear beta-catenin stimulation ([1]; at 10 µM) -2.2% | insulin secretion stimulation [2] -0.6% | viability decrease [3] -0.3% | tube area decrease [4] 11.1% | GLP1 secretion stimulation [5] -0.5% | inhibition of viability [6] 4.4% | viability decrease (inhibition) [7] 26.3% | viability decrease (inhibition) [8] 0.3%
1%: nuclear beta-catenin stimulation ([1]; stimulation, at 2 µM)

CC(CC1c2ccccc2CCc2ccccc21)CN(C)C (stereo not given)
active: insulin secretion stimulation [2] 29.8% | inhibition of viability [6] 44.4% | viability decrease (inhibition) [7] 84.4% | viability decrease (inhibition) [8] 87.7%
0.4%: nuclear beta-catenin stimulation ([1]; stimulation, at 2 µM)
inactive: nuclear beta-catenin stimulation ([1]; at 10 µM) -1% | viability decrease [3] 34.8% | tube area decrease [4] 9.8% | GLP1 secretion stimulation [5] -1.9%

CCO[C@@H]1O[C@H](C(COCc2ccccc2)OCc2ccccc2)[C@H](OCc2ccccc2)[C@H]1O (stereo not given in full)
-1.2%: nuclear beta-catenin stimulation ([1]; stimulation, at 2 µM)
active: inhibition of viability [6] 81.6% | viability decrease (inhibition) [7] 63.5% | viability decrease (inhibition) [8] 44.6%
inactive: nuclear beta-catenin stimulation ([1]; at 10 µM) -1.3% | insulin secretion stimulation [2] 2.2% | viability decrease [3] 15.1% | tube area decrease [4] 28.6% | GLP1 secretion stimulation [5] 6.9%

CC(C)C(=O)Nc1cccc(C(F)(F)F)c1
inactive: nuclear beta-catenin stimulation ([1]; at 10 µM) 1% | insulin secretion stimulation [2] 2.1% | viability decrease [3] 9.3% | tube area decrease [4] -5.2% | GLP1 secretion stimulation [5] 4.8% | inhibition of viability [6] 0.9% | viability decrease (inhibition) [7] -24.6% | viability decrease (inhibition) [8] -1%
1.2%: nuclear beta-catenin stimulation ([1]; stimulation, at 2 µM)

CC[N+](CC)(CC)CCOC(=O)C(C1CCCC1)C1CCCC1
inactive: nuclear beta-catenin stimulation ([1]; at 10 µM) 1.2% | insulin secretion stimulation [2] 0.5% | viability decrease [3] 28.7% | tube area decrease [4] 8.3% | GLP1 secretion stimulation [5] 1.6% | inhibition of viability [6] 21.8% | viability decrease (inhibition) [7] -14.4% | viability decrease (inhibition) [8] 4.1%
2%: nuclear beta-catenin stimulation ([1]; stimulation, at 2 µM)

Nc1ccc(C(=O)OCC(O)CO)cc1 (stereo not given)
3.7%: nuclear beta-catenin stimulation ([1]; stimulation, at 2 µM)
inactive: nuclear beta-catenin stimulation ([1]; at 10 µM) 3.1% | insulin secretion stimulation [2] 0.6% | viability decrease [3] 0.9% | tube area decrease [4] -15.4% | GLP1 secretion stimulation [5] -0.9% | inhibition of viability [6] 6.7% | viability decrease (inhibition) [7] -16.3% | viability decrease (inhibition) [8] -3.4%

COC(=O)c1nc(Cl)c(Cl)nc1N
84.9%: nuclear beta-catenin stimulation ([1]; stimulation, at 2 µM)
inactive: insulin secretion stimulation [2] 2.2% | GLP1 secretion stimulation [5] 4.1%
active: nuclear beta-catenin stimulation ([1]; at 10 µM) 15.9% | viability decrease [3] 82.2% | tube area decrease [4] 110% | inhibition of viability [6] 75% | viability decrease (inhibition) [7] 132% | viability decrease (inhibition) [8] 101%

O=C(O)CCCC[P+](c1ccccc1)(c1ccccc1)c1ccccc1
inactive: nuclear beta-catenin stimulation ([1]; at 10 µM) -2.3% | insulin secretion stimulation [2] 3.5% | viability decrease [3] -11% | tube area decrease [4] 7.8% | GLP1 secretion stimulation [5] 2.8% | inhibition of viability [6] -8.2% | viability decrease (inhibition) [7] -3.6% | viability decrease (inhibition) [8] 2.9%
-0.2%: nuclear beta-catenin stimulation ([1]; stimulation, at 2 µM)

N/C(=N\N=C\c1ccc(Cl)cc1)N/N=C/c1ccc(Cl)cc1
inactive: nuclear beta-catenin stimulation ([1]; at 10 µM) 0.5% | insulin secretion stimulation [2] -0.1% | GLP1 secretion stimulation [5] -3.3%
0.1%: nuclear beta-catenin stimulation ([1]; stimulation, at 2 µM)
active: viability decrease [3] 99.6% | tube area decrease [4] 108% | inhibition of viability [6] 99.3% | viability decrease (inhibition) [7] 103% | viability decrease (inhibition) [8] 102%

NC[C@H]1O[C@H](O[C@H]2[C@H](O[C@@H]3O[C@H](CO)[C@@H](O)[C@H]3O)C(O)[C@H](N)C[C@@H]2N)[C@H](N)[C@@H](O)[C@@H]1O (stereo not given in full)
2.2%: nuclear beta-catenin stimulation ([1]; stimulation, at 2 µM)
inactive: nuclear beta-catenin stimulation ([1]; at 10 µM) 0.5% | insulin secretion stimulation [2] 1.4% | viability decrease [3] -14.9% | tube area decrease [4] -12.5% | GLP1 secretion stimulation [5] 0.7% | inhibition of viability [6] 2.3% | viability decrease (inhibition) [7] 0.4% | viability decrease (inhibition) [8] -14.4%

CCCCCOc1ccc(C2SC(=O)NC2=O)cc1OCC (stereo not given)
11.7%: nuclear beta-catenin stimulation ([1]; stimulation, at 2 µM)
inactive: nuclear beta-catenin stimulation ([1]; at 10 µM) -0.1% | insulin secretion stimulation [2] 0.7% | viability decrease [3] 46.8% | tube area decrease [4] 5.8% | GLP1 secretion stimulation [5] 3.7% | inhibition of viability [6] 32.6% | viability decrease (inhibition) [7] 6.6% | viability decrease (inhibition) [8] 11.8%

Cn1cc(C(=O)[C@@H]2CCc3nc[nH]c3C2)c2ccccc21
-0.1%: nuclear beta-catenin stimulation ([1]; stimulation, at 2 µM)
inactive: nuclear beta-catenin stimulation ([1]; at 10 µM) 2.4% | insulin secretion stimulation [2] 5.1% | viability decrease [3] 2.2% | tube area decrease [4] 17.2% | GLP1 secretion stimulation [5] 0.6% | inhibition of viability [6] -2.5% | viability decrease (inhibition) [7] 11.2% | viability decrease (inhibition) [8] -4.05%

CN(C)CCCN1c2ccccc2CCc2ccc(Cl)cc21
-18.9%: inhibition [9]
active: inhibition of viability [6] 67.4% | viability decrease (inhibition) [7] 61.1% | viability decrease (inhibition) [8] 61.8%
1.05: normalised cell number ([16]; measured here: mesenchymal TEM4-18 mCherry cell survival)
-0.587 and 0.253: z-score ([17]; Rieske KO mouse fibroblast survival, CellTiter-Glo 72 h)
2.5%: nuclear beta-catenin stimulation ([1]; stimulation, at 2 µM)
66.7%: inhibition of aggregation [12]
inactive: nuclear beta-catenin stimulation ([1]; at 10 µM) 2.9% | insulin secretion stimulation [2] 5.4% | viability decrease [3] -53% | tube area decrease [4] 23.1% | GLP1 secretion stimulation [5] 13.3% | inhibition [15] 13.8% | red/green cell ratio (normalised) ([16]; actives lie on both sides, counts scaled to control wells, 1 = unselective) 1.09 | z-score ([17]; MELAS cybrid survival, CellTiter-Glo 48 h, stronger effect = higher value) -0.661 and 0.117 | remaining NAD [18] 10 nM | luciferase signal [19] 32 AU
0.939: aggregation suppression score [14]
1.15: cytochrome c release ratio [11]
0.98: score [10]
0.96: normalised cell number ([16]; measured here: epithelial PC-3E GFP cell survival)
6.78%: glutamate uptake change [13]
